Sampled rows, rich in hits. Any-hit rate of the full collection: about 9%.
JMJD2A Tudor: JMJD2A Tudor domain (human) inhibition | O75164 | AlphaScreen JMJD2A-Tudor / H3K4me3 peptide binding | Potency, µM (series often up to 114 µM), usual class: inhibitors | 390,000 compounds, 4.4% hits; further: nearly all actives have a fitted effect of over 50% in size
PLK1 PBD block: inhibitors of human PLK1 polo-box domain binding | P53350 | Plk1 PBD binding of FITC phosphopeptide, fluorescence polarization | Potency, µM, usual class: inhibitors | 360,000 compounds, 2.8% hits; further: series mostly up to about 57 µM; nearly all actives have a fitted effect of over 65% in size
G9a inh: inhibitors of human histone lysine methyltransferase G9a. 350,000 compounds, 8.8% hits. G9a H3K9 monomethylation, AlphaScreen, 2 h. Potency, µM (titrated, usually from 102 µM), most hits filed as inhibitors. Q96KQ7; further: nearly all actives have a fitted effect of over 75% in size
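AlphaScreen detection with an anti-monomethyl H3K9 antibody quantified product after a 2 h room-temperature reaction containing 500 nM biotinylated H3K9 peptide, 20 µM SAM and 20 nM enzyme, which had been preincubated 15 min with compound.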
BAZ2B block: inhibitors of human BAZ2B bromodomain; Potency, µM (series often up to 114 µM), actives largely listed as inhibitors; AID 504333; AlphaScreen BAZ2B-H3K14Ac peptide displacement; 360,000 compounds, 4.4% hits; further: nearly all actives have a fitted effect of over 60% in size
Target sequence (Q9UIF8 whole entry, looked up): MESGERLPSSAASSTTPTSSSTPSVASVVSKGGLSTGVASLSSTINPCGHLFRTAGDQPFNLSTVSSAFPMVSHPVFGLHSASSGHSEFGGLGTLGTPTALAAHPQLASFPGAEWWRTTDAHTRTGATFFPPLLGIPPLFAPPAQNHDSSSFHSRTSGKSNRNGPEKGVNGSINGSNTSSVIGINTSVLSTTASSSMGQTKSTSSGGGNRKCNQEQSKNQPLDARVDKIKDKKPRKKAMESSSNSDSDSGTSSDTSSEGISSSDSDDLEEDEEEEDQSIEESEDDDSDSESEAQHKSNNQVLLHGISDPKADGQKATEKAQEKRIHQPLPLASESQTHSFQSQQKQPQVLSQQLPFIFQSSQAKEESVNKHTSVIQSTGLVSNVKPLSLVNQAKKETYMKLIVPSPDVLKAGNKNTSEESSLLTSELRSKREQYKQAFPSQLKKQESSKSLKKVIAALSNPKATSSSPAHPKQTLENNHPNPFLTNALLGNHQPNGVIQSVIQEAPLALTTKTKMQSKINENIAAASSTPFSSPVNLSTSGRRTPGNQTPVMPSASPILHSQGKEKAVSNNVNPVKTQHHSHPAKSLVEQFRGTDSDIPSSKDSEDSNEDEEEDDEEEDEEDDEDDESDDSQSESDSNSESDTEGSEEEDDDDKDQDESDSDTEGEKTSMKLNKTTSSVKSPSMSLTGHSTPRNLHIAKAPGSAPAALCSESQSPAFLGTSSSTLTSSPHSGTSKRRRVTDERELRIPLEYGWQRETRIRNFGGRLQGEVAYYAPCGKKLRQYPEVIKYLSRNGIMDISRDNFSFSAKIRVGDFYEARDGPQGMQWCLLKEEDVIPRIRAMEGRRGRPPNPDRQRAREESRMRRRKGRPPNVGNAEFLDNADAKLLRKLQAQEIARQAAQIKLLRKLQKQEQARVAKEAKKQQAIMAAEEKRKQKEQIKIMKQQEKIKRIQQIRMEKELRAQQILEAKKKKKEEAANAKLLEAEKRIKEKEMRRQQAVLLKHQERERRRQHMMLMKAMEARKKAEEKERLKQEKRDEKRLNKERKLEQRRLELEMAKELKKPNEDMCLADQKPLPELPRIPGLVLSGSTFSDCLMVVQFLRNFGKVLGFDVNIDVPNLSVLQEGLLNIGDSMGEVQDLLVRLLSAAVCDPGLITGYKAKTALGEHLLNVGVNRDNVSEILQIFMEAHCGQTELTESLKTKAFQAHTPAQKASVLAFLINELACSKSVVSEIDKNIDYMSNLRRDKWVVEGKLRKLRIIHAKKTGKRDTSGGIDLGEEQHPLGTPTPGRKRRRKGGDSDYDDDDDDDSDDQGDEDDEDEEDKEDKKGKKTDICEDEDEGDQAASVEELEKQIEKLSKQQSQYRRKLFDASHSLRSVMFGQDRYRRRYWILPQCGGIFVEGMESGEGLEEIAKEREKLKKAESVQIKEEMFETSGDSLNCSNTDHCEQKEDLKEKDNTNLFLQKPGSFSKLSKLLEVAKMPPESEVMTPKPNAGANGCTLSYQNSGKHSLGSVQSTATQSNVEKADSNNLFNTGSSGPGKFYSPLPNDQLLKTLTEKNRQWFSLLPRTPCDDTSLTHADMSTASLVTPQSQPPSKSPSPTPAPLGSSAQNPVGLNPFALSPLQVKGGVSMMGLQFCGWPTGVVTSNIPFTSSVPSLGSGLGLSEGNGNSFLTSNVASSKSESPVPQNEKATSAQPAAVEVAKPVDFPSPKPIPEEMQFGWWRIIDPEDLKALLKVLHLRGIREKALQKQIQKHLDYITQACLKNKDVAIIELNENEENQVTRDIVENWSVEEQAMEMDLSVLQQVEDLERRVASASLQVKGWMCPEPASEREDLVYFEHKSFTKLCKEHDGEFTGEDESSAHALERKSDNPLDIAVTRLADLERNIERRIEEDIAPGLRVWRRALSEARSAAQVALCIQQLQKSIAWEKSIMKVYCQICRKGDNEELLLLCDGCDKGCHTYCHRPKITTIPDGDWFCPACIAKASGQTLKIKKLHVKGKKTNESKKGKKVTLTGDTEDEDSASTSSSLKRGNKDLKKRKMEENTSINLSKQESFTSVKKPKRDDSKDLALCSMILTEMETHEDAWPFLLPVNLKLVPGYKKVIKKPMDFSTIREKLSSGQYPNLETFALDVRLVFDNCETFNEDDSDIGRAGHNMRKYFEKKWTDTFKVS
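AlphaScreen luminescence quantifies BAZ2B engagement of H3K14Ac peptide; the protein and biotinylated peptide are both at 50 nM final, buffer PBS pH 7.4 with 0.01% Tween-20, all steps at room temperature.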
HP1b binding inh: HP1-beta chromodomain-methylated histone interaction inhibition; Potency, µM (top dose mostly 114 µM), hits mostly inhibitors; AID 540317; P83916; AlphaScreen HP1-beta / biotin-H3K9me3 peptide binding; 390,000 compounds, 0.56% hits; further: nearly all actives have a fitted effect of over 70% in size
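HP1-beta protein (50 nM final) preincubated 30 min at room temperature with biotinylated H3(1-18)K9me3 peptide (50 nM) in PBS pH 7.4, 0.01% Tween-20, then compound added for 30 min. AlphaScreen streptavidin donor/nickel chelate acceptor beads (10 ug/mL final), 30 min dark, luminescence read.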
12-LOX inh: ALOX12 (human) lipoxygenase inhibition; P18054; purified 12hLO, xylenol orange hydroperoxide absorbance; Potency, µM (top dose mostly 108 µM), actives largely listed as inhibitors; 580,000 compounds, 1.1% hits
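Purified human 12hLO (150 nM final) in 25 mM Hepes, 0.01% Triton X-100, pH 7.0 was preincubated 15 min at room temperature with compound. Then 40 uM arachidonic acid was added, 30 min. Hydroperoxide was read by Fe-XO absorbance ratio 573/405 nm.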
Each line names hits and unclear results; the compound was inactive in the other large screens. The call rests on the fitted dose curve; in most records, active means well fitted curve in the direction sought with a large enough effect; inconclusive means small, poorly fitted or top-dose-only effect, or another doubt; inactive means no such curve, though single readings can be large; an effect the other way counts as inactive or inconclusive.

C=C(C)Cn1c(SCC(=O)N/N=C/c2ccccc2OCC(=O)O)nnc1-c1ccc(Br)cc1	BAZ2B block inconclusive, 12-LOX inh inconclusive (no result: G9a inh)
CC(C)[C@H](N)c1nnc(SCC(=O)c2ccc(Cl)cc2)o1	none
C#CCOCCOCCOCCNc1nc(N2CCN(C(=O)[C@H]([C@@H](C)O)n3cc(CCCCN)nn3)CC2)nc(N2CCN(C(=O)[C@H](CCCCN)n3cc(CC(C)O)nn3)CC2)n1 (some centres not stated)	12-LOX inh inconclusive
CCOC(=O)CN(C(=O)c1snc(C(N)=O)c1N)C(C(=O)NC1CCCCC1)c1ccc(F)cc1 (configuration not stated)	JMJD2A Tudor inconclusive, BAZ2B block 79µM
CCOC(=O)c1c(NC(=O)C2CCCO2)sc(C(N)=O)c1C (configuration not stated)	G9a inh inconclusive
Cc1ccc(NC(=O)COC(=O)/C=C/c2cccc(Cl)c2)cc1S(=O)(=O)N1CCOCC1	G9a inh 40µM
CCN(CC)CCN(C(=O)c1ccco1)c1nc2ccc(F)cc2s1	12-LOX inh inconclusive (no result: PLK1 PBD block)
COc1ccc(-c2cc(=O)oc3c(C)c(O)c(CN(C)C)cc23)cc1	JMJD2A Tudor 22µM
CCOc1ccc(/C(O)=C2/C(=O)C(=O)N(CCOCCO)C2c2ccccc2)cc1 (configuration not stated)	G9a inh inconclusive, 12-LOX inh inconclusive
CCCCOc1ccc(-c2nc(=S)[nH][nH]2)cc1	G9a inh 1.3µM, 12-LOX inh inconclusive
CCOC(=O)C1CCN(Cc2cc(=O)oc3cc(C)c(Cl)cc23)CC1	JMJD2A Tudor inconclusive, PLK1 PBD block 27µM, 12-LOX inh inconclusive
NC(=S)Nc1cc(Cl)cc(Cl)c1	12-LOX inh inconclusive
O=C(O)c1sc(Nc2ccccc2)nc1-c1ccccc1	none (no result: PLK1 PBD block)
COc1ccccc1C1/C(=C(/O)c2cnn(-c3ccccc3)c2C)C(=O)C(=O)N1CCN(C)C (configuration not stated)	none (no result: G9a inh, BAZ2B block)
Nc1ncc(Br)cc1S(=O)(=O)NCCC(=O)NCCc1ccc(Cl)cc1	none
O=C(CN1CCN(c2ccc(O)cc2)CC1)Nc1ccc(S(=O)(=O)N2CCCC2)cc1	JMJD2A Tudor 50µM, HP1b binding inh inconclusive, 12-LOX inh inconclusive (no result: G9a inh, BAZ2B block)
C[N+](C)(C)CCCCCCC(=O)/C=N/O	JMJD2A Tudor inconclusive, G9a inh inconclusive, 12-LOX inh inconclusive
COCCn1c(=O)c(CCc2ccccc2)nc2cnc(OCc3ccccc3)nc21	none (no result: JMJD2A Tudor, PLK1 PBD block, BAZ2B block, HP1b binding inh)
COCCNC(=O)CSc1ccccc1C(=O)NC1CCSc2ccccc21 (configuration not stated)	G9a inh 35µM, 12-LOX inh inconclusive
CC(Cn1cccn1)NC(=O)c1cc(Cl)c2c(c1)OCCCO2 (configuration not stated)	none (no result: JMJD2A Tudor, PLK1 PBD block, G9a inh, BAZ2B block, HP1b binding inh)
O=C(N/C(=C/c1cccc(Br)c1)c1nc(=S)[nH][nH]1)c1ccccc1	JMJD2A Tudor inconclusive, G9a inh inconclusive, BAZ2B block inconclusive, HP1b binding inh inconclusive, 12-LOX inh 35µM
Cc1cccc(-n2nc3c(c2NC(=O)c2ccco2)CS(=O)C3)c1C (configuration not stated)	G9a inh inconclusive
Cc1ccc(/C=N/n2c(-c3ccc(Cl)cc3)n[nH]c2=S)s1	JMJD2A Tudor inconclusive, PLK1 PBD block inconclusive, G9a inh inconclusive
Cc1ccc2[nH]c(CSc3nnc(C)s3)cc(=O)c2c1	G9a inh inconclusive (no result: PLK1 PBD block)
O=C(Nc1ccc(Cl)c(Cl)c1)c1cccnc1	12-LOX inh inconclusive
CCOC(=O)C1=C(N)OC2=C(C(=O)CC(C)(C)C2)C1c1cccnc1 (configuration not stated)	none
N#Cc1c(NC(=O)CSc2nc(-c3ccco3)cc(C(F)(F)F)n2)sc2c1CCCC2	PLK1 PBD block 21µM, G9a inh inconclusive, 12-LOX inh inconclusive
COc1ccc(NC(=O)c2ccc3c(c2)NC(=O)CS3)cc1	JMJD2A Tudor 56µM, G9a inh inconclusive
CCOC(=O)N1CCN(Cc2nc3ccc([N+](=O)[O-])cc3c(=O)n2-c2ccccc2F)CC1	G9a inh 79µM (no result: 12-LOX inh)
COc1ccc(-c2c3c(=O)n(C)c(=O)n(C)c3cn2-c2ccc(O)cc2)cc1	BAZ2B block 79µM, HP1b binding inh inconclusive
O=C(CCc1nc(-c2ccccc2F)no1)Nc1ccc(Oc2ccccc2)cc1	none
O=c1[nH][nH]c(-c2ccccc2O)c1C(C[N+](=O)[O-])c1cccc(Cl)c1 (configuration not stated)	none
CC(c1ccccc1)N1CCn2c(nc3cc(NC(=O)NC4CCCCC4)ccc32)C1 (configuration not stated)	G9a inh 35µM
CCOc1cccc(C(=O)NC(=S)Nc2ccccc2)c1	JMJD2A Tudor inconclusive, G9a inh inconclusive, BAZ2B block inconclusive, HP1b binding inh inconclusive, 12-LOX inh 14µM
O=C(O)c1c2c(nc3ccc(Cl)cc13)CCC2	G9a inh 39.8µM, BAZ2B block inconclusive
COc1ccccc1-c1noc(-c2ccc(S(=O)(=O)NC3CC3)o2)n1	none (no result: JMJD2A Tudor, PLK1 PBD block, G9a inh, BAZ2B block, HP1b binding inh)
c1ccc(N2CCN(CCCOc3ccc4c(c3)OCO4)CC2)cc1	G9a inh 20µM (no result: JMJD2A Tudor, PLK1 PBD block, BAZ2B block, HP1b binding inh)
O=C(O)/C=C/C(=O)Nc1ccc(NC(=O)c2ccccc2)c(Cl)c1	G9a inh 50µM
O=C(C1CCCO1)N1CCN(S(=O)(=O)c2ccc(F)cc2)CC1 (configuration not stated)	none
O=C(Nc1ccc(CN2CCOCC2)cc1)c1cccs1	none
COc1ccc(N2CC(C(=O)N[C@H](C(=O)NC3CCCC3)C(C)C)CC2=O)cc1 (some centres not stated)	none
O=C(NCCOCCO)C(=O)Nc1c2c(nn1-c1ccc(F)cc1)CSC2	G9a inh 12.6µM (no result: PLK1 PBD block)
CCOC(=O)CCc1c(C)nc(SCCN2CCCC2)c(C#N)c1C	G9a inh 40µM
COc1ccc(-n2c(CCc3ccccc3)n[nH]c2=S)cc1	JMJD2A Tudor 11µM, 12-LOX inh inconclusive
N#CC1=C(N)OC2=C(CC/C2=C\c2ccccc2)C1c1ccccc1 (configuration not stated)	JMJD2A Tudor inconclusive, PLK1 PBD block inconclusive, G9a inh 44.7µM, BAZ2B block 89.1µM, HP1b binding inh inconclusive
CCCNC(=O)NC[C@H]1O[C@@H]2C[C@@H](CC(=O)N3CCC(F)(F)C3)O[C@@H]2[C@@H]1O	none (no result: JMJD2A Tudor, PLK1 PBD block, G9a inh, BAZ2B block, HP1b binding inh)
CC(C)c1noc([C@@H]2C[C@H](NS(=O)(=O)c3ccc(C#N)cc3)CN2C)n1	none (no result: JMJD2A Tudor, PLK1 PBD block, G9a inh, BAZ2B block, HP1b binding inh)
Cc1ccccc1N1CCN(C(=O)c2cc3c(s2)CCN(C(=O)c2ccccc2)C3)CC1	none (no result: JMJD2A Tudor, PLK1 PBD block, G9a inh, BAZ2B block, HP1b binding inh)
Cc1ccc(-c2n[nH]c(=O)c3ccccc23)cc1S(=O)(=O)NCC1CCCO1 (configuration not stated)	none
COC(=O)c1c(NC(=O)CC2Nc3cc(C)c(C)cc3NC2=O)sc(C)c1C (configuration not stated)	PLK1 PBD block inconclusive, G9a inh 20µM (no result: 12-LOX inh)
Cc1ccc(C)c(N2CCN(c3ncccc3[N+](=O)[O-])CC2)c1	JMJD2A Tudor 40µM, BAZ2B block 32µM
CCOC(=O)c1c(NC(=O)CCc2ccc(CC)o2)sc(C)c1C	PLK1 PBD block 27µM, G9a inh 28µM, 12-LOX inh inconclusive
